Inhibition data for 24 compounds are collected here from ChEMBL document CHEMBL1961873, “Compounds: GSK PKIS; Assays: Nanosyn kinase panel” (2012).

In experiment [1] the target is RAF proto-oncogene serine/threonine-protein kinase (Homo sapiens) (UniProt P04049). Conditions: at 1 µM.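 Also: values are the mean percent inhibition of CRAF.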
For experiment [2], the target named is T1, Interleukin-1 receptor-associated kinase 4 (Homo sapiens) (UniProt Q9NWZ3).
T1 sequence (whole entry): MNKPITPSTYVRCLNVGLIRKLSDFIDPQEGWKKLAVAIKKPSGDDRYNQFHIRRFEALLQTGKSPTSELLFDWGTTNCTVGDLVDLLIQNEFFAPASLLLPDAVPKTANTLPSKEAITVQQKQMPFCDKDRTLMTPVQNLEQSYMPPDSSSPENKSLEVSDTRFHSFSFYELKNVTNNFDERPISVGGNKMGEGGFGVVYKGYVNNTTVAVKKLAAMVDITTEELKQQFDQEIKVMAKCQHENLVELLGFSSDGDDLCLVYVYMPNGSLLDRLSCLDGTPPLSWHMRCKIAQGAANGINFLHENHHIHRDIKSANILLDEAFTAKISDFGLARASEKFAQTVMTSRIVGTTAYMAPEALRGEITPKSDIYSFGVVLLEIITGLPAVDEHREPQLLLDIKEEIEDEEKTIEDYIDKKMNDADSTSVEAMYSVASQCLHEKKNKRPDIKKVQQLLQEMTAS
Conditions: at 0.1 µM.

Experiment [3] deals with T1, Interleukin-1 receptor-associated kinase 4 (Homo sapiens). Conditions: at 1 µM.
The target of experiment [4] is Leucine-rich repeat serine/threonine-protein kinase 2 (Homo sapiens) (UniProt Q5S007). Conditions: at 0.1 µM.
For experiment [5] the target is unchanged. Conditions: at 1 µM.
Experiment [6] deals with Leucine-rich repeat serine/threonine-protein kinase 2 (Homo sapiens), Q5S007 [G2019S]. Conditions: at 0.1 µM.
Experiment [7] has the same test system. Conditions: at 1 µM.

Structures are written as SMILES.

Sequence of Leucine-rich repeat serine/threonine-protein kinase 2 (Homo sapiens), Q5S007 [G2019S] (Q5S007 whole entry G2019S): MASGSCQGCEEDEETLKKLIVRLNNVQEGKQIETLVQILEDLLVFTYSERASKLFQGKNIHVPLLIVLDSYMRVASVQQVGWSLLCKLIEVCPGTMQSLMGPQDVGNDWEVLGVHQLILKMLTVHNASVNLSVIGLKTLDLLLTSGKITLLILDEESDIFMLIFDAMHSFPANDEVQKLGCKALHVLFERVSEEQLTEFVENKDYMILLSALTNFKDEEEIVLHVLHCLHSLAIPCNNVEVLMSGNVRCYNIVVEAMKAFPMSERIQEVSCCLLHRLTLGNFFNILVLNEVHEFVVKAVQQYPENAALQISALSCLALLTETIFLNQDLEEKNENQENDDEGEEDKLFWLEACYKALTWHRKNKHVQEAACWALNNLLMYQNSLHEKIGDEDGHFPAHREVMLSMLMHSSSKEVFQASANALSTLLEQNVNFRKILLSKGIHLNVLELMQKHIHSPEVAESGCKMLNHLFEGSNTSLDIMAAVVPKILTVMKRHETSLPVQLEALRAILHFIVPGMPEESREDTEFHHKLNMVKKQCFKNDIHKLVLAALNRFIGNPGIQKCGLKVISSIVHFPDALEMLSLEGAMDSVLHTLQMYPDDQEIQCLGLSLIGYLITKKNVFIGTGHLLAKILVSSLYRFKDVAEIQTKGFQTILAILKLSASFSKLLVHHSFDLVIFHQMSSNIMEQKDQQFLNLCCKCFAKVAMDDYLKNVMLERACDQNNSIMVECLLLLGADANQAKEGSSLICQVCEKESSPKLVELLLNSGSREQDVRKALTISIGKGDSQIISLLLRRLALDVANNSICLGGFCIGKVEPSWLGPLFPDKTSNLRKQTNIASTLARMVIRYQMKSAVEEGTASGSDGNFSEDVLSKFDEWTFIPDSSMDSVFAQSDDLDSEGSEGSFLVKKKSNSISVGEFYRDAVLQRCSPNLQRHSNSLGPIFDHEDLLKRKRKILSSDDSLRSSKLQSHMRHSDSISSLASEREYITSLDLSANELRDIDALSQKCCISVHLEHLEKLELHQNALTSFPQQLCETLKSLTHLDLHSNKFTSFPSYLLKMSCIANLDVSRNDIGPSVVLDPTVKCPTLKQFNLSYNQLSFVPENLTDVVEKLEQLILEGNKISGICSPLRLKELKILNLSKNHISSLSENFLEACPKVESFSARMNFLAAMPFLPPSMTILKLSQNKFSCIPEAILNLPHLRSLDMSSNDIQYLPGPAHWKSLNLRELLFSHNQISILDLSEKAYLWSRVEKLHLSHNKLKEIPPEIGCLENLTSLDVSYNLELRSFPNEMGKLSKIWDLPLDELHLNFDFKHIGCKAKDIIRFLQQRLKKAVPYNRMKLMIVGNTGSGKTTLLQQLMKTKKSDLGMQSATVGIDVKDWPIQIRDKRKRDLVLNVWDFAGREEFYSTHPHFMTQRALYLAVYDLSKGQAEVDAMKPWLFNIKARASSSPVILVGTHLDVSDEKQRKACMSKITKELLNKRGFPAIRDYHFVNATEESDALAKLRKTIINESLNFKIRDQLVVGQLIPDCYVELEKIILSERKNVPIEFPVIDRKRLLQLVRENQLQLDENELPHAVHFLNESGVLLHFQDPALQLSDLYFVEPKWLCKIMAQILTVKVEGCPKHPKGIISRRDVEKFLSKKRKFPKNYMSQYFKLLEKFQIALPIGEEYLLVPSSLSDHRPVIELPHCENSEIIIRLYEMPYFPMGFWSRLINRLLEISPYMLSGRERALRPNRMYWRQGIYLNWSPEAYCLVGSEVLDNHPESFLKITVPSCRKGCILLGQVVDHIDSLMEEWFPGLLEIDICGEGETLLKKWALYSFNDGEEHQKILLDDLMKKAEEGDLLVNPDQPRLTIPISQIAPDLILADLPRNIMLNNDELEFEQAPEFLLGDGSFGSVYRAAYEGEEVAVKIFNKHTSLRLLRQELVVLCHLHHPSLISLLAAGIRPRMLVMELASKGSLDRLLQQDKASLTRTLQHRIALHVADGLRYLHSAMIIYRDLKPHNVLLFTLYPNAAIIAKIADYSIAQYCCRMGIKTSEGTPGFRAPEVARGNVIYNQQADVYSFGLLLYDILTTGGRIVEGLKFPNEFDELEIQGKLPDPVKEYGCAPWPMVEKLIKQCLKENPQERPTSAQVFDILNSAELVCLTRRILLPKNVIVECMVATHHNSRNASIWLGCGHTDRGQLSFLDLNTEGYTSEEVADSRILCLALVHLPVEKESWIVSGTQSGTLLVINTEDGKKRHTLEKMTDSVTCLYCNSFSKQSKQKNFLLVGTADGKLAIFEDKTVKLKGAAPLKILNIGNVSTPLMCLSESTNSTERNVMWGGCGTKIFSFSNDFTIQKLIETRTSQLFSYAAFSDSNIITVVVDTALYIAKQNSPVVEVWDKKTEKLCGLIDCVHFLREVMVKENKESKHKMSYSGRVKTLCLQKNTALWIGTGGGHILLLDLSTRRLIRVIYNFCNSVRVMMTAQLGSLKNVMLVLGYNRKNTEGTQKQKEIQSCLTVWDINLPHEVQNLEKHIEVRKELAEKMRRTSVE
Sequence of Leucine-rich repeat serine/threonine-protein kinase 2 (Homo sapiens) (Q5S007 whole entry): as the sequence (Q5S007 whole entry G2019S) above, with S2019G counted along it
Sequence of RAF proto-oncogene serine/threonine-protein kinase (Homo sapiens) (P04049 whole entry): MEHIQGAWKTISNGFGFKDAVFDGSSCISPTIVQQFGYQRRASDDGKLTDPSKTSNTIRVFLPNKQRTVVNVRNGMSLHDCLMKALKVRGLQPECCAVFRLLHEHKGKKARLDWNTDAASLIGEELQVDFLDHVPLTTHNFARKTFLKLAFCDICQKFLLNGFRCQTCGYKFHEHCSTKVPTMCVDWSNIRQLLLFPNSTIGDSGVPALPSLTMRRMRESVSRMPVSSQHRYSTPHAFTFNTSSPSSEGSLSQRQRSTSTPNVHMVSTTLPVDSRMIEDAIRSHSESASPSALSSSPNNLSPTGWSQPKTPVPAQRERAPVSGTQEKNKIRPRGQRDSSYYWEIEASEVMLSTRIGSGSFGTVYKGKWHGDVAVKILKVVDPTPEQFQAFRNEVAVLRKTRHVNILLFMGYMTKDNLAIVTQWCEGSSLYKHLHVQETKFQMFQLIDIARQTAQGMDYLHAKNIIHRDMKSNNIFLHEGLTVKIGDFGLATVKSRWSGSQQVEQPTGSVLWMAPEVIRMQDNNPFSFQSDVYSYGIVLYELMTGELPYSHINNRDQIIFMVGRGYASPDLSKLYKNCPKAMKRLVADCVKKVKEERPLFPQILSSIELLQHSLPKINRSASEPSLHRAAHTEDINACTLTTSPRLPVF

As a reminder, the inhibition is the relative decrease from the control value, in per cent. For `Cc1cccc(Nc2ncc(-c3ccccc3)o2)c1`, the inhibition in experiment [1] is -2.34%; in experiment [2], 1.25%; in experiment [3] it was 1.27%; in experiment [4], 1.6%; in experiment [5], 7.74%; in experiment [6] it was 5.32%. Moreover, the inhibition in experiment [7] was 11.8%.

Turning to `O=C(O[C@H]1CN[C@H](C#Cc2cc3ncnc(Nc4ccc(Cc5ccccc5)cc4)c3s2)C1)N1CCOCC1`, the inhibition in experiment [1] is 0.23%; in experiment [2], -0.04%; in experiment [3], -0.2%; in experiment [4], 1.27%; in experiment [5], 2.6%; in experiment [6] it was 2.35%. The inhibition in experiment [7] was found to be 3.96%.

In the case of `CC1=C(C(=O)Nc2cc(Cl)c3[nH]ncc3c2)C(c2ccc(C(F)(F)F)cc2)CC(=O)N1` (stereo unspecified), the inhibition in experiment [1] was -5.81%; in experiment [2], 2.04%; in experiment [3], 1.44%; in experiment [4], 2.62%; in experiment [5], 4.9%; in experiment [6] it was 4.35%. In experiment [7], the inhibition was 12.6%.

Consider `Nc1nc(-c2cccc(Cl)c2)c(-c2ccc3ncccc3n2)s1`, for which the inhibition in experiment [1] was -0.32%; in experiment [2] it was 3.86%; in experiment [3] it was 2.05%; in experiment [4] it was 3.53%; in experiment [5], 7.21%; in experiment [6], 6.96%. For the same compound, in experiment [7], the inhibition is 9.35%.

With `CC(=O)Nc1cccc(C#Cc2cncnc2Nc2ccc(OCc3cccc(F)c3)c(Cl)c2)c1`, the inhibition in experiment [1] is 1.55%; in experiment [2], -1.12%; in experiment [3], 1.86%; in experiment [4], 4.77%; in experiment [5], 7.3%; in experiment [6], 3.19%. For the same compound, the inhibition in experiment [7] turned out to be 8.37%.

Turning to `CS(=O)(=O)CCNCc1coc(-c2ccc3ncnc(Nc4ccc(OCc5ccccc5)cc4)c3c2)c1`, the inhibition in experiment [1] came out at 2.03%; in experiment [2] it was 1.8%; in experiment [3] it was 2.23%; in experiment [4] it was 0.86%; in experiment [5], 5.65%; in experiment [6] it was 1.72%. For the same compound, in experiment [7], the inhibition worked out at 5.71%.

As to `CCOc1ccc2c(-c3ccnc(Nc4cccc(C(F)(F)F)c4)n3)cnn2n1`, the inhibition in experiment [1] was -1.21%; in experiment [2] it was 0.16%; in experiment [3] it was 1.01%; in experiment [4], 3.4%; in experiment [5], 6.76%; in experiment [6], 4.61%. Moreover, the inhibition in experiment [7] is 10.4%.

In the case of `CCN(CC)S(=O)(=O)c1ccc(OC)c(Nc2ncc(-c3ccccc3)o2)c1`, the inhibition in experiment [1] was -0.65%; in experiment [2], 0.75%; in experiment [3] it was 0.8%; in experiment [4] it was 2.62%; in experiment [5] it was 5.16%; in experiment [6], 1.76%. Also, the inhibition in experiment [7] amounted to 9.32%.

With `CCn1c(-c2nonc2N)nc2c(C#CC(C)(C)O)nc(OC[C@H](N)c3ccccc3)cc21`, the inhibition in experiment [1] was -1.64%; in experiment [2] it was 1.14%; in experiment [3], 1.37%; in experiment [4], 7.19%; in experiment [5], 29.8%; in experiment [6], 23.8%. In experiment [7], the inhibition worked out at 63.2%.

`CC(C)(CO)CNC(=O)c1ccc2c(c1)/C(=N/Nc1ccc(S(N)(=O)=O)cc1)C(=O)N2`: the inhibition in experiment [1] was -3.84%; in experiment [2], -1.23%; in experiment [3], -0.85%; in experiment [4], 3.58%; in experiment [5], 15%; in experiment [6], 6.85%. For the same compound, the inhibition in experiment [7] is 37.8%.

In the case of `COc1cc(/C=N/Nc2ncnc3[nH]ncc23)ccc1O`, the inhibition in experiment [1] is 6.28%; in experiment [2] it was -2.65%; in experiment [3], 4.43%; in experiment [4], 5.72%; in experiment [5], 17.5%; in experiment [6], 10%. Further, the inhibition in experiment [7] turned out to be 45.2%.

In the case of `Fc1ccc(-c2nn3ncccc3c2-c2ccnc(Nc3ccc4c(c3)OCCO4)n2)cc1`, the inhibition was -0.33% in experiment [1]; 2.79% in experiment [2]; 2.18% in experiment [3]; 3.63% in experiment [4]; 7.64% in experiment [5]; 2.59% in experiment [6]. Moreover, in experiment [7], the inhibition stood at 6.75%.

As to `COc1ccc(-c2oc3ncnc(N)c3c2-c2ccc(NC(=O)Nc3cc(C(F)(F)F)ccc3F)cc2)cc1`, the inhibition in experiment [1] was 5.86%; in experiment [2], -1.07%; in experiment [3], 2.91%; in experiment [4] it was 6.22%; in experiment [5], 15%; in experiment [6], 5.81%. Besides, the inhibition in experiment [7] amounted to 16.8%.

As for `COc1cc2ncn(-c3cc(OCc4ccccc4C(F)(F)F)c(C(=O)N(C)C)s3)c2cc1OC`, the inhibition in experiment [1] is -3.66%; in experiment [2] it was 2.2%; in experiment [3], -0.25%; in experiment [4] it was 2.7%; in experiment [5], 15.2%; in experiment [6], 1.6%. The inhibition in experiment [7] worked out at 16.7%.

`CCN1CCC(CC(=O)Nc2n[nH]c3nnc(-c4cccc(F)c4F)cc23)CC1`: the inhibition in experiment [1] is 10.2%; in experiment [2], 0.45%; in experiment [3] it was 1.11%; in experiment [4], 2.47%; in experiment [5], 4.14%; in experiment [6] it was 2.58%. The inhibition in experiment [7] is 4.75%.

With `[O-][S+]1CCN(Cc2ccc(-c3ccc4ncnc(Nc5ccc(OCc6cccc(F)c6)c(Cl)c5)c4c3)o2)CC1`, the inhibition in experiment [1] was -3.13%; in experiment [2], 1.66%; in experiment [3], 1.66%; in experiment [4], 3.74%; in experiment [5], 3.96%; in experiment [6], 6.35%. For the same compound, the inhibition in experiment [7] turned out to be 11.4%.

For `N#Cc1c(NC(=O)c2ccc(F)cc2)sc2c1CCCC2`, the inhibition in experiment [2] was found to be 1.78%; in experiment [3], 0.51%; in experiment [4] it was 0.58%; in experiment [5] it was 1.04%; in experiment [6], 1.92%; in experiment [7] it was 5.12%.

Consider `O=C(Nc1n[nH]c2cc(-c3ccc(F)cc3)ccc12)C1CC1`, for which the inhibition in experiment [1] was -2.56%; in experiment [2] it was 2.26%; in experiment [3], 1.45%; in experiment [4], 0.78%; in experiment [5] it was 5.22%; in experiment [6], 3.03%. Besides, in experiment [7], the inhibition was 6.98%.

On to `CNC(=O)c1cncc(/C=C/c2ccccc2Cl)c1`, for which the inhibition in experiment [1] was -3.13%; in experiment [2] it was -1.64%; in experiment [3], 0.01%; in experiment [4], 3.2%; in experiment [5], 4.57%; in experiment [6], 1.78%. The inhibition in experiment [7] turned out to be 6.07%.

For `CNC(=O)c1cccc(C#Cc2cncnc2Nc2ccc(OCc3cccc(F)c3)c(Cl)c2)c1`, the inhibition in experiment [1] was -1.34%; in experiment [2] it was -3.89%; in experiment [3], 0.26%; in experiment [4] it was 0.02%; in experiment [5], 3.48%; in experiment [6] it was -1.1%. Besides, the inhibition in experiment [7] is 3.49%.

`COc1ccc(-c2cc3c(N)ncnc3o2)cc1`: the inhibition was -0.66% in experiment [1]; -0.28% in experiment [2]; 0.08% in experiment [3]; 0.9% in experiment [4]; 3.63% in experiment [5]; 1.45% in experiment [6]. The inhibition in experiment [7] is 2.82%.

For `CCCN(CCS(C)(=O)=O)Cc1ccc(-c2ccc3ncnc(Nc4ccc(OCc5cccc(F)c5)c(Cl)c4)c3c2)o1`, the inhibition in experiment [1] was -0.27%; in experiment [2], -3.12%; in experiment [3] it was 0.98%; in experiment [4], 3.72%; in experiment [5], 4.95%; in experiment [6], 4.3%. Besides, in experiment [7], the inhibition turned out to be 6.74%.

As for `Cc1ccc2c(-c3ccnc(Nc4ccccc4)n3)c(-c3ccc(F)cc3)nn2n1`, the inhibition was -2.94% in experiment [2]; 1.87% in experiment [3]; 3.22% in experiment [4]; 7.93% in experiment [5]; 3.36% in experiment [6]; 7.63% in experiment [7].

`COc1cc(N2CCN(C(C)C)CC2)ccc1Nc1nc(Nc2ccc(F)cc2C(N)=O)c2cc[nH]c2n1`: the inhibition is -2.24% in experiment [1]; 0.7% in experiment [2]; 1.94% in experiment [3]; 84.9% in experiment [4]; 94.8% in experiment [5]; 85.4% in experiment [6]. The inhibition in experiment [7] was found to be 62.5%.
